# In PubChem BioAssay (NCI):
# About 79,000 compounds went through this panel and 15% of them were active in at least one assay; those are over-represented in the sample as a whole. Unmarked numbers belong to inactive results. Calls of active or inactive are those of the source. Cut-off read from the data, not from the text of the source: active = growth inhibition above about 70%; inactive = the rest.
# Columns and labels:
# [1] = NCI Yeast Anticancer Drug Screen. Data for the rad52 strain (AID 147);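 note: 0% = growth of vehicle-treated control cultures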; conditions: S. cerevisiae rad52 mutant growth inhibition, active compounds read high
# How it was run: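 Read-out: growth inhibition versus vehicle-treated controls. Cells were a DNA repair-deficient yeast strain treated with compounds.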
# [2] = NCI Yeast Anticancer Drug Screen. Data for the rad50EPP+ strain (AID 151);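 note: 0% = growth of vehicle-treated control cultures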; conditions: S. cerevisiae rad50 mutant strain, active compounds read high
# How it was run: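 Growth inhibition read against vehicle controls in rad50EPP+ yeast, a strain altered in DNA damage repair, after compound exposure.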
# [3] = NCI Yeast Anticancer Drug Screen. Data for the rad50 strain (AID 155);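 note: 0% = growth of vehicle-only cultures of the same strain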; conditions: S. cerevisiae rad50 strain growth inhibition, active compounds read high
# How it was run: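 Cells are treated with compound, grown, and their growth is then scored against vehicle-only cultures of the same repair-deficient yeast strain.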
# [4] = NCI Yeast Anticancer Drug Screen. Data for the mec2-1 strain (AID 157); conditions: S. cerevisiae mec2-1 strain, active compounds read high
# How it was run: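 Yeast mec2-1 mutant treated with compound. Readout: growth inhibition vs vehicle controls.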
# [5] = NCI Yeast Anticancer Drug Screen. Data for the rad14 strain (AID 159);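 note: 0% = growth of vehicle-treated control cultures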; conditions: S. cerevisiae rad14 strain growth inhibition, active compounds read high
# How it was run: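 Readout: yeast growth inhibition, referenced to vehicle-only cultures. Strain bears a defined alteration in DNA damage repair.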
# [6] = NCI Yeast Anticancer Drug Screen. Data for the sgs1 mgt1 strain (AID 161);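 note: 0% = growth of cultures given vehicle only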; conditions: S. cerevisiae sgs1 mgt1 strain, active compounds read high
# How it was run: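 Inhibition of yeast growth, normalised to vehicle-treated controls, is reported for a strain bearing genetic alterations in DNA damage repair.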
# [7] = NCI Yeast Anticancer Drug Screen. Data for the CLN2oe strain (AID 163);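 note: 0% = growth of vehicle-only control cultures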; conditions: S. cerevisiae CLN2oe strain, active compounds read high
# How it was run: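 Read-out: yeast growth inhibition, expressed relative to vehicle-only controls. The strain bears an engineered cell-cycle alteration.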
# [8] = NCI Yeast Anticancer Drug Screen. Data for the cln2 rad14 strain (AID 165);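 note: 0% = growth equal to vehicle treated cultures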; conditions: S. cerevisiae cln2 rad14 strain, active compounds read high
# How it was run: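 cln2 rad14 yeast strain; compound exposure; growth inhibition read vs vehicle controls.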
# [9] = NCI Yeast Anticancer Drug Screen. Data for the bub3 strain (AID 167); conditions: S. cerevisiae bub3 mutant strain, active compounds read high
# How it was run: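 Part of a panel of yeast mutants defective in DNA damage repair or cell cycle regulation. Each strain is grown with compound, and inhibition is calculated relative to solvent-treated cultures.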
# [10] = NCI Yeast Anticancer Drug Screen. Data for the wt2 strain (AID 169);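 note: 0% = growth of vehicle-treated yeast cultures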; conditions: S. cerevisiae wt2 strain growth inhibition, active compounds read high
# How it was run: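 Read-out: growth inhibition versus vehicle-treated control cultures after compound exposure of the yeast strain.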
# [11] = NCI Yeast Anticancer Drug Screen. Data for the mlh1 strain (AID 171);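 note: 0% = growth of vehicle-treated control cultures of the same strain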; conditions: S. cerevisiae mlh1 strain growth inhibition, active compounds read high
# How it was run: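 Read-out: growth inhibition versus vehicle controls. Strain: engineered yeast with a defined DNA repair or cell cycle defect, compound-treated.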
# [12] = NCI Yeast Anticancer Drug Screen. Data for the sgs1 strain (AID 173);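 note: 0% = growth of vehicle-only control cultures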; conditions: S. cerevisiae sgs1 mutant, active compounds read high
# How it was run: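 Read-out: yeast growth inhibition relative to vehicle controls, following compound exposure of a strain with a defined DNA repair/cell cycle alteration.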
# [13] = NCI Yeast Anticancer Drug Screen. Data for the mlh1 rad18 strain (AID 175); conditions: S. cerevisiae mlh1 rad18 strain growth inhibition, active compounds read high
# How it was run: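 Yeast w/ defined DNA-repair lesions; compound exposure; growth vs vehicle controls → % inhibition.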
# [14] = NCI Yeast Anticancer Drug Screen. Data for the rad18 strain (AID 177); conditions: S. cerevisiae rad18 mutant growth inhibition, active compounds read high
# How it was run: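 Readout: growth inhibition vs vehicle controls. Cells: genetically altered yeast strain, DNA repair defect.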
# [15] = at 5.0 µM (retest, dose inferred, filed as 0.5)
# [16] = at 50.0 µM (retest, dose inferred, filed as 5.0)
smiles,measurement,setting,value
N#C/C(=C1C=C/C(=N/O)c2ccccc2/1)c1ccccc1,growth inhibition,[1]; at 1.2 µM,-1%
same,growth inhibition,[1]; at 3.7 µM,-1%
same,growth inhibition,[1]; at 11.0 µM,1%
same,growth inhibition,[1]; at 33.0 µM,84% (active)
same,growth inhibition,[1]; at 100.0 µM,71% (active)
same,growth inhibition,[2]; at 1.2 µM,7%
same,growth inhibition,[2]; at 3.7 µM,13%
same,growth inhibition,[2]; at 11.0 µM,16%
same,growth inhibition,[2]; at 33.0 µM,36%
same,growth inhibition,[2]; at 100.0 µM,35%
same,growth inhibition,[3]; at 1.2 µM,2%
same,growth inhibition,[3]; at 3.7 µM,1%
same,growth inhibition,[3]; [15],47%
same,growth inhibition,[3]; at 11.0 µM,4%
same,growth inhibition,[3]; at 33.0 µM,92% (active)
same,growth inhibition,[3]; [16],97% (active)
same,growth inhibition,[3]; at 50.0 µM,96.6% (active)
same,growth inhibition,[3]; at 100.0 µM,87% (active)
same,growth inhibition,[4]; at 1.2 µM,-3%
same,growth inhibition,[4]; at 3.7 µM,-8%
same,growth inhibition,[4]; [15],24%
same,growth inhibition,[4]; at 11.0 µM,-8%
same,growth inhibition,[4]; at 33.0 µM,52%
same,growth inhibition,[4]; [16],97% (active)
same,growth inhibition,[4]; at 50.0 µM,98% (active)
same,growth inhibition,[4]; at 100.0 µM,49%
same,growth inhibition,[5]; at 1.2 µM,-3%
same,growth inhibition,[5]; at 3.7 µM,-6%
same,growth inhibition,[5]; at 11.0 µM,-3%
same,growth inhibition,[5]; at 33.0 µM,55%
same,growth inhibition,[5]; at 100.0 µM,71% (active)
same,growth inhibition,[6]; [15],60%
same,growth inhibition,[6]; [16],97% (active)
same,growth inhibition,[6]; at 50.0 µM,96.6% (active)
same,growth inhibition,[7]; at 1.2 µM,-5%
same,growth inhibition,[7]; at 3.7 µM,-6%
same,growth inhibition,[7]; at 11.0 µM,-6%
same,growth inhibition,[7]; at 33.0 µM,49%
same,growth inhibition,[7]; at 100.0 µM,62%
same,growth inhibition,[8]; [15],8%
same,growth inhibition,[8]; [16],97% (active)
same,growth inhibition,[8]; at 50.0 µM,95.8% (active)
same,growth inhibition,[9]; at 1.2 µM,-6%
same,growth inhibition,[9]; at 3.7 µM,-10%
same,growth inhibition,[9]; [15],49%
same,growth inhibition,[9]; at 11.0 µM,-8%
same,growth inhibition,[9]; at 33.0 µM,42%
same,growth inhibition,[9]; [16],95% (active)
same,growth inhibition,[9]; at 50.0 µM,97.7% (active)
same,growth inhibition,[9]; at 100.0 µM,50%
same,growth inhibition,[10]; at 1.2 µM,-4%
same,growth inhibition,[10]; at 3.7 µM,-5%
same,growth inhibition,[10]; at 11.0 µM,-4%
same,growth inhibition,[10]; at 33.0 µM,49%
same,growth inhibition,[10]; at 100.0 µM,36%
same,growth inhibition,[11]; at 1.2 µM,-1%
same,growth inhibition,[11]; at 3.7 µM,-2%
same,growth inhibition,[11]; at 11.0 µM,1%
same,growth inhibition,[11]; at 33.0 µM,73% (active)
same,growth inhibition,[11]; at 100.0 µM,57%
same,growth inhibition,[12]; at 1.2 µM,-2%
same,growth inhibition,[12]; at 3.7 µM,-2%
same,growth inhibition,[12]; at 11.0 µM,1%
same,growth inhibition,[12]; at 33.0 µM,95% (active)
same,growth inhibition,[12]; at 100.0 µM,66%
same,growth inhibition,[13]; [15],49%
same,growth inhibition,[13]; [16],96% (active)
same,growth inhibition,[13]; at 50.0 µM,91.5% (active)
same,growth inhibition,[14]; at 1.2 µM,-1%
same,growth inhibition,[14]; at 3.7 µM,3%
same,growth inhibition,[14]; at 11.0 µM,-1%
same,growth inhibition,[14]; at 33.0 µM,88% (active)
same,growth inhibition,[14]; at 100.0 µM,80% (active)
